Data reported in paper PMC5540273 (PLoS ONE, 2017).

Columns and labels:
Conditions in all cases: concentration: 1 μM, replicates: in singlicate; n = 1
[1] = tested on: AAK1
[2] = tested on: ABL1-nonphosphorylated
[3] = tested on: ABL1-phosphorylated
[4] = tested on: ABL2
[5] = tested on: ACVR1B
[6] = tested on: ACVR1
[7] = tested on: ACVR2A
[8] = tested on: ACVR2B
[9] = tested on: ACVRL1
[10] = tested on: T1, ADCK3
T1 construct: gene CABC1

[11] = tested on: ADCK4
[12] = tested on: AKT1
[13] = tested on: AKT2
[14] = tested on: AKT3
[15] = tested on: ALK
[16] = tested on: T2, AMPK-alpha1
T2 construct: gene PRKAA1

[17] = tested on: T3, AMPK-alpha2
T3 construct: gene PRKAA2

[18] = tested on: ANKK1
[19] = tested on: T4, ARK5
T4 construct: gene NUAK1

[20] = tested on: T5, ASK1
T5 construct: gene MAP3K5
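Note: KINOMEscan kinase panel screen.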

| Compound | %Inh [1] | %Inh [2] | %Inh [3] | %Inh [4] | %Inh [5] | %Inh [6] | %Inh [7] | %Inh [8] | %Inh [9] | %Inh [10] | %Inh [11] | %Inh [12] | %Inh [13] | %Inh [14] | %Inh [15] | %Inh [16] | %Inh [17] | %Inh [18] | %Inh [19] | %Inh [20] |
| --- | --- | --- | --- | --- | --- | --- | --- | --- | --- | --- | --- | --- | --- | --- | --- | --- | --- | --- | --- | --- |
| N#Cc1cnc2cc(-c3cnc(CNCCN4CCOCC4)s3)ccc2c1Nc1ccc(Oc2ccccc2)cc1 [GW664114] | 31% | 97.4% | 49% | 58% | 0% | 0% | 0% | 0% | 0% | 0% | 36% | 0% | 0% | 0% | 34% | 21% | 30% | 45% | 10% | 5% |
| COc1cc(Nc2nccc(N3CCC(NS(=O)(=O)c4ccc(NC(C)=O)cc4)CC3)n2)cc(OC)c1OC [GSK1379825] | 68% | 0% | 2% | 38% | 34% | 66% | 47% | 59% | 0% | 80% | 96.2% | 0% | 15% | 0% | 32% | 17% | 50% | 0% | 43% | 0% |
| COc1cccc(CC(=O)N2CCc3cc(-c4cn(C)c5ncnc(N)c45)ccc32)c1 [GSK2608899] | 18% | 57% | 4% | 30% | 14% | 0% | 0% | 61% | 19% | 2% | 0% | 0% | 8% | 27% | 5% | 15% | 25% | 6% | 19% | 14% |
| COc1cccc(C2=C(Nc3cccc(O)c3)C(=O)NC2=O)c1 [SB-390771] | 38% | 0% | 4% | 10% | 0% | 18% | 0% | 6% | 0% | 5% | 32% | 0% | 7% | 0% | 4% | 16% | 3% | 0% | 12% | 7% |
| Nc1ncc(-c2ccc3nccc(-c4ccncc4)c3c2)cc1S(=O)(=O)N1CCCCC1 [GSK1693850] | 0% | 0% | 0% | 9% | 0% | 53% | 2% | 9% | 37% | 65% | 33% | 0% | 1% | 0% | 22% | 0% | 1% | 35% | 0% | 14% |
| O=C(O)C(F)(F)F.O=c1[nH]ccc2nc(N[C@@H]3CCNC3)nc(Nc3ccc4c(c3)S(=O)(=O)CC4)c12 [GSK2181306] | 87% | 53% | 66% | 26% | 0% | 15% | 0% | 3% | 0% | 14% | 15% | 0% | 0% | 47% | 86% | 89% | 81% | 97.4% | 99.9% | 0% |
| COc1ccc(C)c(Nc2ccnc(Nc3ccc(-c4cnc[nH]4)cc3)n2)c1.Cl [GW784041] | 29% | 95.4% | 97.1% | 92.8% | 74% | 99% | 93.5% | 93.3% | 91.7% | 40% | 53% | 14% | 0% | 8% | 0% | 30% | 0% | 0% | 99.3% | 0% |
| Cc1ccc(NC(=O)c2ccnc(N3CCCCC3)c2)cc1-c1ccc(C(=O)NCC2CC2)cc1 [GW775610] | 0% | 55% | 0% | 54% | 0% | 0% | 0% | 0% | 0% | 0% | 0% | 0% | 0% | 0% | 10% | 19% | 0% | 0% | 2% | 0% |
| Cc1ccc(-c2ccc3occ(-c4ccc(S(C)=O)cc4)c3c2)nn1 (stereo not drawn) | 15% | 35% | 29% | 0% | 7% | 0% | 0% | 0% | 20% | 0% | 0% | 2% | 12% | 9% | 0% | 0% | 1% | 0% | 16% | 0% |
